# G9a inh – blocks human histone lysine methyltransferase G9a; AID 504332; G9a H3K9 monomethylation, AlphaScreen, 2 h; Q96KQ7; Potency, µM (top dose mostly 102 µM), most hits filed as inhibitors; hit rate 8.8% among 350,000; also: nearly all actives have a fitted effect of over 75% in size
# Target sequence (Q96KQ7 913-1193 limits assumed): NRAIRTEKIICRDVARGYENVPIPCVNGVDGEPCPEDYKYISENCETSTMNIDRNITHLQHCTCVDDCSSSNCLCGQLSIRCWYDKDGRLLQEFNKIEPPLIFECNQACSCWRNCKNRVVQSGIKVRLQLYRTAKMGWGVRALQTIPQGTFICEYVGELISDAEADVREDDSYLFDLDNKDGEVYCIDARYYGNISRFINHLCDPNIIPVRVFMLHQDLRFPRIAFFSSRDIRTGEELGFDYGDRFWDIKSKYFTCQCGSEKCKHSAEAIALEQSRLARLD
#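 Methyltransferase reactions run at room temperature for 2 h (20 nM enzyme, 500 nM biotin-H3K9 peptide, 20 uM SAM) after a 15 min compound preincubation; product detected by AlphaScreen beads and anti-H3K9me1 antibody.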
# HP1b binding inh – HP1-beta chromodomain-methylated histone interaction inhibition | Potency, µM (series often up to 114 µM), usual class: inhibitors | AlphaScreen HP1-beta / biotin-H3K9me3 peptide binding | AID 540317 | hit rate 0.56% among 390,000 | P83916; also: nearly all actives have a fitted effect of over 70% in size
# Target sequence (P83916 whole entry, looked up): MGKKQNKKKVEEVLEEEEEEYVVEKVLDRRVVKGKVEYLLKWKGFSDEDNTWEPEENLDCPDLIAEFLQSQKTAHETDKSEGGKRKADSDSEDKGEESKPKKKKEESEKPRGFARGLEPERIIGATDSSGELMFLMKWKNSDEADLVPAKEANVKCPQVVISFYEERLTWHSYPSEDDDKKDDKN
#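 HP1-beta protein (50 nM final) preincubated 30 min at room temperature with biotinylated H3(1-18)K9me3 peptide (50 nM) in PBS pH 7.4, 0.01% Tween-20, then compound added for 30 min. AlphaScreen streptavidin donor/nickel chelate acceptor beads (10 ug/mL final), 30 min dark, luminescence read.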
# BAZ2B block – inhibitors of human BAZ2B bromodomain. AlphaScreen BAZ2B-H3K14Ac peptide displacement. hit rate 4.4% among 360,000. AID 504333. Potency, µM (highest dose often 114 µM), most hits filed as inhibitors. Q9UIF8; also: nearly all actives have a fitted effect of over 60% in size
#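 AlphaScreen luminescence quantifies BAZ2B engagement of H3K14Ac peptide; the protein and biotinylated peptide are both at 50 nM final, buffer PBS pH 7.4 with 0.01% Tween-20, all steps at room temperature.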
# L3MBTL1 block – L3MBTL1 (human) inhibition. AlphaScreen L3MBTL1–H3K9me1 peptide binding. Q9Y468. hit rate 0.66% among 230,000. Potency, µM (doses to about 57.1 µM), usual class: inhibitors; also: nearly all actives have a fitted effect of over 60% in size
#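 AlphaScreen assay: L3MBTL1 (50 nM final) was preincubated 30 min at room temperature with biotinylated H3(1-15)K9me1 peptide (75 nM final), then 30 min with library compounds; streptavidin donor and nickel chelate acceptor beads (10 ug/mL final) added, 30 min dark.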
# JMJD2A Tudor inh – JMJD2A Tudor domain (human) inhibition | AlphaScreen JMJD2A-Tudor / H3K4me3 peptide binding | Potency, µM (top dose mostly 114 µM), hits mostly inhibitors | hit rate 4.4% among 390,000 | AID 504339; also: nearly all actives have a fitted effect of over 50% in size
# Hits are given with their value; i = inactive; ? = inconclusive; nt = no result given; [ ] = another dose, or the depositor's remark. Most compounds without a hit are left out; they make up all but 11% or so of the library. Calls follow the shape of the dose curve; as a rule, active = well fitted inhibition curve with a large enough effect; inconclusive = small, poorly fitted or top-dose-only effect; inactive = no such curve, though single readings can be large or run the other way.
SMILES,G9a inh,HP1b binding inh,BAZ2B block,L3MBTL1 block,JMJD2A Tudor inh
CSc1ccc(C(=O)C2CCCN(Cc3cc4ccccc4[nH]3)C2)cc1 (stereo not given),16µM,?,20µM,i,11µM
O=C(CNC(=O)c1ccc(Cl)cc1)Nc1ccc(Br)cc1C(=O)c1ccccc1,i,i,i,i,?
CCc1ccc(CNC(=O)C2CCN(C(=O)c3ccc(-n4c(C)cc5ccccc54)s3)CC2)cc1,i,i,?,nt,i
C=CCN1C(=O)/C(=C/c2ccc3c(c2)CCCN3CCC)C(=O)NC1=S,14µM,?,45µM,i,56µM
Cc1oc(-c2ccccc2Cl)nc1CN1C(=O)CN=C(c2ccccc2)c2cc(Cl)ccc21,i,i,i,nt,i
CN1C(=O)/C(=C\c2ccc(N3CCCCC3)o2)C(=O)NC1=S,32µM,i,i,i,i
Cn1c(O)c(/C=N/Nc2ccccc2)c(=O)n(C)c1=O,4µM,i,i,i,?
Oc1cc2c(cc1CN1CCN(c3ccccc3F)CC1)OCO2,8.9µM,71µM,?,nt,40µM
NC1=C(Br)C(=O)c2ccccc2C1=O,50µM,i,?,i,i
S=c1[nH]nc(-c2ccccc2)n1CC1CCCO1 (stereo not given),?,i,i,nt,40µM
CN1CCN(Cc2ccc(Br)s2)CC1,4µM,?,?,nt,5.6µM
CCC(=O)N1CCN(c2cc3c(cc2F)c(=O)c(C(=O)O)cn3CC)CC1,nt,i,nt,nt,6.3µM
CCOC(=O)N1CCC(NC(=O)CCc2nc(C3=CCN(C)CC3)no2)CC1,?,i,79µM,i,i
Cc1cccc(Cc2cnc(NC(=O)c3ccc4c(c3)CC(c3ccccc3)OC4=O)s2)c1 (stereo not given),i,i,i,nt,i
NCC1OC(O[C@@H]2[C@H](O)[C@@H](OC3C(O)C(N)CC(N)C3OC3OC(CO)C(O)C(O)C3N)O[C@@H]2CO)C(N)C(O)C1O (stereo not given in full),i[12.7 µM],nt,nt,nt,nt
CCOc1ccc(N2C(=O)NC(=O)/C(=C\c3ccc(N4CCCCC4)o3)C2=O)cc1,45µM,i,i,i,i
CC(C)(C)N1C(=O)NC(=O)/C(=C\c2ccc3c(c2)CCN3CCCCl)C1=O,40µM,?,?,nt,40µM
C[C@@H]1O[C@H](C[N+](C)(C)C)CS1,2µM,nt,nt,nt,nt
Cc1cccc(N2CCN(Cc3ccc4c(c3)OCO4)CC2)c1C,7.9µM,?,50µM,i,28µM
Cc1oc(-c2cccc(Cl)c2)nc1CN1CCC(C(=O)NCCCN2CCN(c3cccc(Cl)c3)CC2)CC1,?,i,28µM,nt,32µM
COCOC1CCC2C3CCC4=CC(=O)CCC4=C3C=CC12C (stereo not given),nt,?,nt,nt,79µM
c1ccc2c(c1)c1cccc3ccc4cccc2c4c31,i[0.501 µM],i,i,i,i
Fc1ccc(N2CCN(Cc3cc4c(cc3Br)OCO4)CC2)cc1,i,i,i,i,?
O=C(N/N=C\C1C(=O)NC(=S)N(c2ccccc2)C1=O)c1ccc(O)cc1 (stereo not given),8.9µM,i,25µM,nt,79µM
Cc1cccc(N2CCN(C(=O)C34CC5CC(CC(C5)C3)C4)CC2)c1C,1.6µM,i,i,nt,i
SMILES,G9a inh,HP1b binding inh,BAZ2B block,L3MBTL1 block,JMJD2A Tudor inh
COc1ccc(CC2C(=O)N(c3ccccc3)C(=O)N(c3ccccc3)C2=O)c(OC)c1,45µM,i,i,nt,i
Nc1c(C(=O)NC2CCCC2)c2nc3ccccc3nc2n1CC1CCCO1 (stereo not given),i,i,i,i,i
COC1CCCCC1NCCc1ccccc1 (stereo not given),?,?,i,i,?
S=c1[nH]nc(-c2ccccc2)n1C1C=CCCC1 (stereo not given),?,i,i,i,3.2µM
NC(Cn1ccc(=O)c(O)c1)C(=O)O (stereo not given),i[2.33 µM],nt,nt,nt,nt
O=C1NC(=O)N(c2ccc3c(c2)OCO3)C(=O)/C1=C/c1ccsc1,?,i,i,i,i
CC1(C)C2CC=C(CN3CCC(O)CC3)C1C2 (stereo not given),?,i,?,i[11.4 µM],3.5µM
CC(C)(C)c1ccc(/C=C2\Oc3cc(OC(=O)N4CCOCC4)ccc3C2=O)cc1,i,i,i,i,?
C=CCn1c(O)c(/C=N/N2CCCCC2c2cccnc2)c(=O)[nH]c1=S (stereo not given),i,i,i,i,i
COc1cc(Br)cc(CN2CCN(C)CC2)c1O,?,i,?,nt,i
Cc1nn(CCC#N)c2c1P(=S)(N1CCCC1)OC(c1ccc(F)cc1)=N2 (stereo not given),16µM,14µM,?,i,?
COc1ccccc1N1CCN(Cc2ccc3c(c2)OCO3)CC1,nt,?,nt,nt,20µM
CCCCCCCCCC[Si](C)(C)CCC(=O)NC(Cc1ccc(C)cc1)c1ccccc1 (stereo not given),i,nt,nt,nt,nt
C[N+]1=C(/C=C/Nc2ccccc2)C(C)(C)c2ccccc21,?,i,i,i,i
CN1CCN(c2ccc(/C=C3\C(=O)NC(=S)N(c4cccc(Br)c4)C3=O)o2)CC1,?,?,40µM,i,?
CCN1C(=O)/C(=C/c2ccc3c(c2)CCN3CCCCl)C(=O)NC1=S,?,?,40µM,?,35µM
Cc1ccccc1N1CCN(S(=O)(=O)c2nnc(NC(=O)c3ccc(Cl)cc3)s2)CC1,?,i,?,nt,?
O=C(OC1CC2CCC(N2)C1C(=O)O)c1ccccc1 (stereo not given),nt,i,nt,i,89µM
O=C(NC1CC2CCCC(C1)N2)c1ccccc1 (stereo not given),nt,i,i,i,i
CC(C)(c1ccc(OCC2CO2)cc1)c1ccc(OCC2CO2)cc1 (stereo not given),i,nt,nt,nt,nt
CC(N)C(=O)NC1C2C(=C(O)CC(O)C2O)C(=O)OC1(C)C(Cl)Cl (stereo not given),nt,i,nt,nt,25µM
COc1ccc(CC2C(=O)NC(=O)N(c3ccccc3)C2=O)c(OC)c1 (stereo not given),?,i,?,i,i
CCOP(=O)(OCC)c1nc(-c2ccc(F)cc2)oc1NCc1ccccc1,i[12.7 µM],i,?,i,i
Cc1[nH]c2ccc(O)cc2c1CCN,3.5µM,i,i,i,?
C[C@H]1CC[C@@]2(NC1)O[C@@H]1C[C@H]3[C@@H]4CC[C@@H]5C[C@@H](O)CC[C@@]5(C)[C@@H]4CC[C@]3(C)[C@@H]1[C@@H]2C,i[21.5 µM],nt,nt,nt,nt
SMILES,G9a inh,HP1b binding inh,BAZ2B block,L3MBTL1 block,JMJD2A Tudor inh
CCCCCCCCCCCCCC(=O)O[C@@H]1[C@@H](C)[C@@]2(O)[C@H](C=C(CO)C[C@]3(O)C(=O)C(C)=C[C@@H]23)[C@@H]2C(C)(C)C12OC(C)=O (stereo not given in full),i,nt,nt,nt,nt
NCCc1c(Cc2ccccc2)[nH]c2ccccc12,nt,i,nt,nt,i
Brc1ccc2[nH]cc(C=NN3CCCCCC3)c2c1,nt,?,nt,nt,50µM
COc1ccccc1N1CCN(Cc2cc(C)c(C)cc2O)CC1,i,i,i,nt,i
CN1C(=O)C(=Cc2cn(CC(=O)N3CCCC3)c3ccccc23)C(=O)N(C)C1=O,28µM,i,i,nt,i
Cc1cc(N2CCCCC2)ccc1C=C1C(=O)N(C)C(=S)N(C)C1=O,16µM,?,35µM,i,?
CN1C(=O)/C(=C/c2ccc(N3CCCCCC3)o2)C(=O)NC1=S,?,i,?,i,i
Cc1cccc(-n2c(C)nc3ccccc3c2=O)c1C,i[0.501 µM],i,i,i,i
c1ccc(N2CCC3(CCNCC3)CC2)cc1,i[12.7 µM],nt,nt,nt,nt
NNC(=O)c1nn(-c2ccccc2)cc1O,i,nt,i,?,nt

# Source: PubChem
